Anesthetic bind – qHTS Assay for Identification of Novel General Anesthetics; AID 485281, 2010; Ferritin light chain (Equus caballus), P02791; apoferritin/1-aminoanthracene competitive binding, fluorescence; Potency, µM (titrated, usually from 77.5 µM), hits mostly inhibitors; actives 0.074% (n = 350,000); note: nearly all actives have a fitted effect of over 20% in size
Target sequence (P02791 2-175 limits assumed): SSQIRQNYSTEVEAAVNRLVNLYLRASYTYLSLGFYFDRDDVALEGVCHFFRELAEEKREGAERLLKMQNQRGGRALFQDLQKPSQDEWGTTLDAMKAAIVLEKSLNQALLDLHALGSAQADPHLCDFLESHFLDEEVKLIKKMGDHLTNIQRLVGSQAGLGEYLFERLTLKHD
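Concentration-response curves derived by four-parameter Hill fitting of normalized fluorescence, where compounds displaced 1-AMA from 10 uM horse apoferritin following a brief 10 min room-temperature incubation; propofol titration acted as positive control.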
PKM2 activator – qHTS Assay for Activators of Human Muscle isoform 2 Pyruvate Kinase; actives 0.34% (n = 260,000); AID 1631, 2009; Potency, µM (highest dose often 57.5 µM), most hits filed as activators; purified PKM2, Kinase-Glo ATP luminescence, activation; response scale: 0% is enzyme alone, no compound; note: nearly all actives have a fitted effect of over 55% in size
Target sequence (P14618 whole entry, looked up, canonical isoform): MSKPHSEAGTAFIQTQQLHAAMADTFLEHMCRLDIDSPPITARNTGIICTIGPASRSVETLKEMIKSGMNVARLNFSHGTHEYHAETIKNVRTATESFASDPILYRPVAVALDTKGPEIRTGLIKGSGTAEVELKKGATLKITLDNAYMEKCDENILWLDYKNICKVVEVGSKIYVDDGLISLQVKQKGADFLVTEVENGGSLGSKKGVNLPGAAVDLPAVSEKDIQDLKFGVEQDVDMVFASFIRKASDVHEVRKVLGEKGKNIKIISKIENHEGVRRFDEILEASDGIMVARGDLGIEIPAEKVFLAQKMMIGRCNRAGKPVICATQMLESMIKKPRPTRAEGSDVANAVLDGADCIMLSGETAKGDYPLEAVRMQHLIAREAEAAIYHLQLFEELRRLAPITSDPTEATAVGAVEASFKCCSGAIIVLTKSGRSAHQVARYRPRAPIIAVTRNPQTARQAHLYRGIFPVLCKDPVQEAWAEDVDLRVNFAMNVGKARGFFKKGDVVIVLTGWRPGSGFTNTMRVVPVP
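ATP formation by purified human PK-M2, quantified via coupled luciferase luminescence after 1 h at room temperature with 0.1 mM ADP and 0.5 mM PEP final.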
IL2 activator – qHTS of IL-2 Activators; IL-2 activation reporter assay, cell-based qHTS; stimulated with anti-CD3/CD4/CD28 beads; in transgenic mouse T cells; activation, % (series mostly up to about 46 µM); actives 0.065% (n = 360,000); in the data active = activation above about 50%; inconclusive = mostly about 30% to 49%
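EGFP and DsRed fluorescence is measured by plate cytometry in unstimulated transgenic mouse T cells exposed to compound for 60 minutes, then stimulated 18 hours at 37 degrees C with anti-CD3/anti-CD4 beads plus anti-CD28.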
a7 integrin act – qHTS for Activators of Integrin-Mediated Alleviation for Muscular Dystrophy; actives 0.064% (n = 350,000); AID 624291, 2012; Potency, µM (series often up to 38.3 µM), actives largely listed as activators; alpha7betagal myoblasts, beta-gal FDG fluorescence, 48 h; note: nearly all actives have a fitted effect of over 60% in size
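Alpha7betagal+/- myoblasts (passage 13) were plated 16-24 hr, then exposed to compounds (1:260 dilution of DMSO stock) for 48 hours at 37C. After MPER lysis, β-galactosidase reporter activity was read as FDG fluorescence (ex 480/em 540) after 30 minutes.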
BRCA1 expr act – qHTS Assay to Identify Small Molecule Activators of BRCA1 Expression. MCF7-BRCA1-FFLuc reporter, luminescence, 48 h; response scale: scaled: vehicle 0%, 10 µM genistein 100%. Potency, µM (highest dose often 46.1 µM), most hits filed as activators. actives 1.1% (n = 380,000); note: nearly all actives have a fitted effect of over 80% in size
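MCF7-BRCA1-FFLuc, 2000 cells/well; 2 h attach, 37 °C/5% CO2; compound 48 h; luciferase substrate 15 min; luminescence end-point. Norm. to genistein 10 microM max activation and DMSO; concentration-response curves fitted.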
A number is an active result; 0 = inactive; ? = inconclusive; - = not tested or not shown; [ ] = remark or other dose. Sampled rows, rich in hits. Any-hit rate of the full collection: about 1.3%. Unless noted, calls come from the whole dose curve; as a rule, active = well fitted curve in the direction sought with a large enough effect; inconclusive = small, poorly fitted or top-dose-only effect, or another doubt; inactive = no such curve, though single readings can be large; an effect the other way counts as inactive or inconclusive.

SMILES | Anesthetic bind | PKM2 activator | IL2 activator | a7 integrin act | BRCA1 expr act
CN1CCCc2ccccc21 | - | - | - | - | 0
Cc1ccc(NC(=O)CCn2nnc3ccccc32)c(C)c1 | 0 | 0 | 0 | 0 | ?
COc1ccc(S(=O)(=O)Nc2ccc(S(=O)(=O)Nc3nccs3)cc2)cc1 | 0 | 12.6µM | 0 | 12.6µM | 0
O=C(OCCN1CCOCC1)c1ccc2c(c1)OCCO2 | 0 | 0 | 0 | 0 | 7.94µM
COc1ccc(CNC(=O)C(C#N)c2nc3ccccc3nc2N2CCCC2)cc1 (stereo not given) | 0 | 0 | 122 | 0 | 0
Cc1ccc(C)c2c1NC(C(=O)O)C1CC=CC21 (stereo not given) | - | - | - | - | 0
Cc1ccc(C(=O)NCCCc2ccccc2)c(Cl)c1 | ? | 0 | 0 | 0 | ?
CCCC(C)NS(=O)(=O)c1ccccc1 (stereo not given) | ? | 0 | 0 | 0 | 0
COc1cccc2cc(CC(=O)c3ccccc3)c(=O)oc12 | 0 | - | 0 | 0 | 10µM
CC1CCCCN1C(=O)c1cc(-c2ccc(Cl)c(Cl)c2)on1 (stereo not given) | ? | 0 | 0 | ? | 5.6µM
CC1CCCN(C(=O)CSc2cnc3ccccc3n2)C1 (stereo not given) | ? | 0 | 0 | 0 | 11.2µM
C#CC(C)OC(=O)c1nnc2c3ccccc3n(COC)c2n1 (stereo not given) | 0[15.3 µM] | - | - | - | -
CCN(CC)C(=O)c1ccc(/C=C/c2c[nH]c3ccccc23)[n+](C)c1 | 0 | 0 | 78.6 | 0 | 0
COc1ccc(NC(=O)Cn2ncc3c2-c2ccccc2OC3)cc1Cl | 0 | - | - | - | 0
Cc1cccnc1Nc1nc(-c2ccc(F)cc2)cs1 | 0 | 0[11.5 µM] | 0 | 0 | 0
CSCC[C@H](N)C(=O)N[C@@H](CCCN=C(N)N)C(=O)N[C@@H](CC(C)C)C(=O)N[C@@H](Cc1ccccc1)C(=O)N[C@H](C(=O)O)C(C)C | 0 | - | - | - | -
CCOc1ccc(-c2noc(-c3csc([C@@H]4C[C@H](O)[C@@H](CO)O4)n3)n2)cc1 | - | - | 0 | - | ?
Cc1ccc(C(=O)Nc2ccccc2)cc1S(=O)(=O)Nc1ccccc1 | 0 | - | - | - | -
CC(C)C(=O)Nc1nc2ccc(S(C)(=O)=O)cc2s1 | 0 | 0 | 0 | 0 | 11.2µM
Cc1cccc(-n2nnc(C(=O)Nc3ccc(F)cc3)c2N)c1 | 0 | 0 | 0 | 0 | 4.5µM
CCC(=O)c1ccc(OCc2ccc(C(=O)OC)cc2)cc1 | 0 | 0 | 0 | 0 | 0
COc1ccccc1COC(=O)N/C=C/c1ccco1 | 0 | 18µM | 0 | 0 | 0
CC(=O)C1=C(C)NC(SCC(N)=O)=C(C#N)C1c1ccco1 (stereo not given) | 0 | 0 | 0 | 0 | 0
Cc1ccc(S(=O)(=O)N2CCN(c3nc(-c4ncco4)nc4ccccc34)CC2)cc1 | - | - | - | - | 0
CN(C)CCCOc1ccc(C(C)(C)c2ccccc2)cc1 | 15.8µM | 0 | 0 | 0 | 0
SMILES | Anesthetic bind | PKM2 activator | IL2 activator | a7 integrin act | BRCA1 expr act
OC[C@H]1O[C@@H](c2nc(-c3ccc(Br)cc3)no2)C[C@@H]1O | - | - | 0 | - | 7.9µM
COc1ccc(Br)cc1CNC(=O)Cc1cccs1 | 0 | - | 0 | 0 | 0
Cc1ccc(OC(=O)c2ccc(S(=O)(=O)N(C)C)cc2)c(-n2nc3ccccc3n2)c1 | 0 | 0 | 0 | 0 | 13µM
Cc1cccc(-c2nnc(SCC(=O)N3CCCC3)o2)c1 | 0 | - | 0 | 0 | 7.08µM
Cc1cccc(/C=N/NC(=O)Cc2cccs2)c1 | 0 | 0 | 0 | 0 | 11.2µM
CCC1CCCCN1C(=O)c1cc(-c2ccc(Cl)c(Cl)c2)on1 (stereo not given) | 0 | 0 | 0 | 0 | 11µM
CCOc1ccc(NC(=O)/C(C#N)=C\c2ccc(N3CCCC3)c(C)c2)cc1 | - | - | 174.0 | 0 | 0
O=C(O)c1cc(N=Nc2ccc(-c3ccc(N=Nc4ccc(O)c(C(=O)O)c4)cc3)cc2)ccc1O | 0 | - | - | - | -
O=C(CCN1CCOCC1)c1ccc2c(c1)OCCO2 | 0 | 0 | 0 | 0 | 0
CN(C)CCN(C(=O)c1ccc2ccccc2c1)c1nc2cc3c(cc2s1)OCCO3 | 0 | 0 | 0 | 0 | 0
CC(=O)c1cccc(NC(=O)c2ccc3c(c2)CCCC3)c1 | 0 | - | 0 | 0 | 3.55µM
CC1CCCN(C(=S)NCCc2ccccc2)C1 (stereo not given) | 0 | 0 | 0 | 0 | 10µM
Cc1ccc(-c2nnc(SC(C)C(=O)NCc3ccco3)n2C)cc1 (stereo not given) | - | - | - | - | 0
CCn1c(C)c(C)c2cc(C(=O)NCc3cccc(C)c3)ccc21 | 0 | - | - | - | -
CO[C@H]1C[C@@H]2C[C@H](O)C[C@@H](CC(=O)O[C@@H](/C=C\CC(C)C)C[C@@H]3CC[C@H](C)[C@@H](C1)O3)O2 | 0[15.3 µM] | - | - | - | -
COc1ccc2nc(NC(=O)C3CCN(C(=O)c4ccco4)CC3)sc2c1 | 0 | 0 | 0 | 0 | 13µM
COc1ccccc1C(=O)O/N=C(\N)c1ccc(Cl)cc1 | 0 | 0 | 0 | 0 | 0
Cc1ccc(NS(=O)(=O)c2ccc3c(c2)oc(=O)n3C)cc1C | 0 | - | 0 | 0 | 0
O=C(/C=C/c1cccs1)c1ccc(NC(=O)c2cccc(Br)c2)cc1 | 0 | 0 | 0 | 0 | 11µM
CCOc1ccc(-c2nnc(-c3cccs3)o2)cc1 | 0 | 0 | 0 | 0 | 0
Brc1ccc(C=C2C=c3ccccc3=C2)cc1 | - | - | - | - | 0
CCOc1cnc(-c2ccc(OC)cc2)o1 | 0 | 0 | 0 | 0 | 7.94µM
COc1ccc(Nc2nc(N)nc(CSc3nnc(N)s3)n2)cc1 | 0 | 0 | 0 | 0 | ?
CC(C)CCCC(C)CCCC(C)CCCC(C)C(=O)O (stereo not given) | 0 | - | - | - | -
CCN1C(=O)CS/C1=N\S(=O)(=O)c1ccc(Cl)cc1 | 0 | 0 | 0 | 0 | 0
O=C(c1cc2sccc2n1Cc1ccccc1)N1CCCc2ccccc21 | 0 | 0 | 0 | 0 | 0
COCC1CCN(C(=O)c2ccc3oc(CCCc4ccccc4)nc3c2)C1 (stereo not given) | 0 | 0 | 0 | 0 | 0
CN(C)c1cccc(C(=O)N/N=C/c2ccsc2)c1 | 0 | 0 | 0 | 0 | 10µM
Cc1ccc(NC(=O)CSc2nccn2Cc2ccco2)cc1 | 0 | 0 | 0 | 0 | 10µM
CC(=O)Oc1ccc(-c2cc3ccccc3oc2=O)cc1 | - | - | 0 | 0 | 13µM

Screens deposited in PubChem BioAssay by National Center for Advancing Translational Sciences (NCATS).
